According to PubChem BioAssay (EPA / NIEHS):
Inconclusive results are not listed. The source made the active and inactive calls. Rule for the calls, unless noted: active = hit-call score of the fitted dose curve at least 0.9, where 1 is the maximum; inconclusive = response in the unintended direction; inactive = score below 0.9.

Biological target: Estrogen receptor beta (Homo sapiens) (UniProt Q92731)
Assay: OT_ER_ERbERb_1440: Odyssey Thera (OT) 24-hour HEK293T Protein-Complementation Assay for Estrogen Receptor-beta/-beta Homodimer (AID 2283380);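 note: fluorescence gain from ER beta LBD homodimer complementation read by laser scanning cytometry; scored as signal increase over DMSO baseline for both agonists and antagonists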
How it was run: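 HEK293T cells stably expressing human ER-beta LBD (aa 310-547) PCA homodimer pair, dosed 24 h; formaldehyde-fixed, Draq5-stained. Readout: increase in nuclear (agonist) or nuclear plus cytoplasmic (antagonist) fluorescence intensity versus DMSO, gain-of-signal fitting.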

Estrogen receptor beta (Homo sapiens), sequence (Q92731 whole entry, looked up, the tested form may be a part): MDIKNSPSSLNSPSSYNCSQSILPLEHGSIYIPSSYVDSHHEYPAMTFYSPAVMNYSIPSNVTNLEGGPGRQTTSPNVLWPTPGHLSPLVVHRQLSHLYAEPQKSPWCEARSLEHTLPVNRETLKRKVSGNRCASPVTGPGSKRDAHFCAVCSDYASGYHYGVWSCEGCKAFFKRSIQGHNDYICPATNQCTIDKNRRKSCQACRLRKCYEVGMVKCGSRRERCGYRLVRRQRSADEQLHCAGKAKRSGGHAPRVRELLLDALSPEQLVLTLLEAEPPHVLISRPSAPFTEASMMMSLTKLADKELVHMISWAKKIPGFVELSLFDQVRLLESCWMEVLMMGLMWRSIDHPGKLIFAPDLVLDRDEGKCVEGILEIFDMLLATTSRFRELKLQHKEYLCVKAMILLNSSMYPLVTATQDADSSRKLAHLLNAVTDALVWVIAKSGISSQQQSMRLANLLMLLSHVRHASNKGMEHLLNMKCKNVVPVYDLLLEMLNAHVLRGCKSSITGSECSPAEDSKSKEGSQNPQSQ

SMILES	outcome	AC50
CN(C)C(=O)Nc1ccccc1	inactive	
CCCCCCCCCCCCN1CCOCC1	inactive	
c1ccc2scnc2c1	inactive	
O=C(OCc1ccccc1)c1ccccc1O		49.7 µM (active)
CN(C)C	inactive	
CCC(C)COC(=O)CC(C)C (stereo not drawn)	inactive	
Cc1cccc(O)c1	inactive	
CCCC1CCC(=O)CC1	inactive	
NCCN1CCNCC1	inactive	
CCCCOCCOCCO	inactive	
CC(C)N(c1ccccc1)C(C)C	inactive	
CC12CCC(C1)C(C)(C)C2O (stereo not drawn)	inactive	
CC(=O)c1ccc(O)cc1	inactive	
CC(O)CN (stereo not drawn)	inactive	
[Na+]	inactive	
CC(C)(C)c1ccc(S)cc1	inactive	
CC(=O)c1ccc2ccccc2c1	inactive	
CC(=O)Nc1cc(S(=O)(=O)O)cc2cc(S(=O)(=O)O)c(N=Nc3ccccc3)c(O)c12	inactive	
COc1ccc2[nH]cc(CCNC(C)=O)c2c1	inactive	

SMILES	outcome	AC50
CC(=O)OC(C)(C)C	inactive	
CCC(=O)OC(C)(C)C1CC=C(C)CC1 (stereo not drawn)	inactive	
c1ccc(OCCOc2ccccc2)cc1	inactive	
C=CCCCCCCCCC(=O)OCC	inactive	
CCCCCCCC(=O)N(C)C	inactive	
CCCCCCC(C)O (stereo not drawn)	inactive	
COC(=O)C(C)Oc1ccc(Oc2ncc(C(F)(F)F)cc2Cl)cc1 (stereo not drawn)	inactive	
CN1CCc2cccc3c2[C@H]1Cc1ccc(O)c(O)c1-3	inactive	
CCC(C)C1CCCCC1=O (stereo not drawn)	inactive	
NC(=O)c1cccnc1	inactive	
CC(=O)C1=C(C)[C@@H]2C[C@@]3(C1)[C@H](C)CC[C@H]3C2(C)C		12.7 µM (active)
O=S(=O)(O)c1cc(S(=O)(=O)O)c2c(N=Nc3ccccc3)c(O)ccc2c1	inactive	
CNC(=C[N+](=O)[O-])NCCSCc1ccc(CN(C)C)o1	inactive	
c1ccc(Cc2ccccc2)cc1	inactive	
C1CCCNCC1	inactive	
CCCCC(CC)COCCO (stereo not drawn)	inactive	
CCCCOCCOCCOCCO	inactive	
CC(=O)CC(=O)N(C)C	inactive	

Biological target: Estrogen receptor (Homo sapiens) (UniProt P03372)
Assay: OT_ERa_GFPERaERE_0480: Odyssey Thera (OT) 8-hour HeLa Transcription Induction Assay for Estrogen Receptor (AID 2283381; active = hit-call score of the fitted dose curve at least 0.9, where 1 is the maximum; inactive = score below 0.9)
How it was run: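 An 8 h HeLa transcription-induction format with a GFP reporter under ERE control, read by fluorescence microscopy; single endpoint fitted positively with DMSO as baseline.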

Estrogen receptor (Homo sapiens), sequence (P03372 whole entry, looked up): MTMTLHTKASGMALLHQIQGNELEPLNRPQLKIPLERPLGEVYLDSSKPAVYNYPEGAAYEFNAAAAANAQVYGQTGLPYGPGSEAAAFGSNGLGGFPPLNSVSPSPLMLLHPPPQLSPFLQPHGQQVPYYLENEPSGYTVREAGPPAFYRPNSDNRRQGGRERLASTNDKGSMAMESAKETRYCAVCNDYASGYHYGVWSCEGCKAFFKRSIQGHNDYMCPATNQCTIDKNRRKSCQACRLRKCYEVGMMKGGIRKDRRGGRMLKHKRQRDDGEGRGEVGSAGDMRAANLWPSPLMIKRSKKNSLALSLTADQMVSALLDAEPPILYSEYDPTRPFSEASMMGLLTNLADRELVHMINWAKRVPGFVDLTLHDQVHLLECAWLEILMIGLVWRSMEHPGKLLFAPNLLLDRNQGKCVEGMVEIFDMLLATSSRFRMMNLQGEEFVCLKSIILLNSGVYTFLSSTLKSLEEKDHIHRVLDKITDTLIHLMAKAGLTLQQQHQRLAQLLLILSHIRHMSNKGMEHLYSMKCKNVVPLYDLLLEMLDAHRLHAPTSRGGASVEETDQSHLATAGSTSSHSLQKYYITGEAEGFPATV

SMILES	outcome
CN(C)C(=O)Nc1ccccc1	inactive
O=C(OCc1ccccc1)c1ccccc1O	inactive
CN(C)C	inactive
CCC(C)COC(=O)CC(C)C (stereo not drawn)	inactive
NCCN1CCNCC1	inactive
CCCCOCCOCCO	inactive
CC(C)N(c1ccccc1)C(C)C	inactive
CC(=O)c1ccc(O)cc1	inactive
CC(O)CN (stereo not drawn)	inactive
[Na+]	inactive
CC(C)(C)c1ccc(S)cc1	inactive
CC(=O)OC(C)(C)C	inactive
c1ccc(OCCOc2ccccc2)cc1	inactive
CCCCCCC(C)O (stereo not drawn)	inactive
CN1CCc2cccc3c2[C@H]1Cc1ccc(O)c(O)c1-3	inactive
CNC(=C[N+](=O)[O-])NCCSCc1ccc(CN(C)C)o1	inactive
CCCCC(CC)COCCO (stereo not drawn)	inactive
CCCCOCCOCCOCCO	inactive

Biological target: Estrogen receptor (Homo sapiens) (UniProt P03372)
Assay: OT_ERa_GFPERaERE_0120: Odyssey Thera (OT) 2-hour HeLa Transcription Induction Assay for Estrogen Receptor (AID 2283382)
How it was run: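 Two-hour compound treatment of HeLa cells preceded microscopy imaging of an inducible fluorescent reporter. Image-based quantification gave one endpoint, analysed for signal increase relative to DMSO controls.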

SMILES	outcome	AC50
CN(C)C(=O)Nc1ccccc1	inactive	
CCCCCCCCCCCCN1CCOCC1	inactive	
c1ccc2scnc2c1	inactive	
O=C(OCc1ccccc1)c1ccccc1O	inactive	
CN(C)C	inactive	
CCC(C)COC(=O)CC(C)C (stereo not drawn)	inactive	
Cc1cccc(O)c1	inactive	
CCCC1CCC(=O)CC1	inactive	
NCCN1CCNCC1	inactive	
CCCCOCCOCCO	inactive	
CC(C)N(c1ccccc1)C(C)C	inactive	
CC12CCC(C1)C(C)(C)C2O (stereo not drawn)	inactive	
CC(=O)c1ccc(O)cc1	inactive	
CC(O)CN (stereo not drawn)	inactive	
[Na+]	inactive	
CC(C)(C)c1ccc(S)cc1	inactive	
CC(=O)c1ccc2ccccc2c1	inactive	
CC(=O)Nc1cc(S(=O)(=O)O)cc2cc(S(=O)(=O)O)c(N=Nc3ccccc3)c(O)c12	inactive	
COc1ccc2[nH]cc(CCNC(C)=O)c2c1	inactive	

SMILES	outcome	AC50
CC(=O)OC(C)(C)C	inactive	
CCC(=O)OC(C)(C)C1CC=C(C)CC1 (stereo not drawn)	inactive	
c1ccc(OCCOc2ccccc2)cc1	inactive	
C=CCCCCCCCCC(=O)OCC	inactive	
CCCCCCCC(=O)N(C)C	inactive	
CCCCCCC(C)O (stereo not drawn)	inactive	
COC(=O)C(C)Oc1ccc(Oc2ncc(C(F)(F)F)cc2Cl)cc1 (stereo not drawn)	inactive	
CN1CCc2cccc3c2[C@H]1Cc1ccc(O)c(O)c1-3	inactive	
CCC(C)C1CCCCC1=O (stereo not drawn)	inactive	
NC(=O)c1cccnc1	inactive	
CC(=O)C1=C(C)[C@@H]2C[C@@]3(C1)[C@H](C)CC[C@H]3C2(C)C	inactive	
O=S(=O)(O)c1cc(S(=O)(=O)O)c2c(N=Nc3ccccc3)c(O)ccc2c1	inactive	
CNC(=C[N+](=O)[O-])NCCSCc1ccc(CN(C)C)o1	inactive	
c1ccc(Cc2ccccc2)cc1		7.03 µM (active)
C1CCCNCC1	inactive	
CCCCC(CC)COCCO (stereo not drawn)	inactive	
CCCCOCCOCCOCCO	inactive	
CC(=O)CC(=O)N(C)C	inactive	

Biological target: Bile acid receptor (Homo sapiens) (UniProt Q96RI1)
Assay: OT_FXR_FXRSRC1_0480: Odyssey Thera (OT) 8-hour HEK293T Protein-Complementation Assay for Farnesoid X receptor/SRC-1 Co-activator (AID 2283383)
How it was run: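 Readings were taken 8 h after dosing HEK293T cells in a split-reporter complementation format pairing FXR with SRC-1. Increased fluorescence relative to DMSO-treated wells defined activity.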

Bile acid receptor (Homo sapiens), sequence (Q96RI1 whole entry, looked up): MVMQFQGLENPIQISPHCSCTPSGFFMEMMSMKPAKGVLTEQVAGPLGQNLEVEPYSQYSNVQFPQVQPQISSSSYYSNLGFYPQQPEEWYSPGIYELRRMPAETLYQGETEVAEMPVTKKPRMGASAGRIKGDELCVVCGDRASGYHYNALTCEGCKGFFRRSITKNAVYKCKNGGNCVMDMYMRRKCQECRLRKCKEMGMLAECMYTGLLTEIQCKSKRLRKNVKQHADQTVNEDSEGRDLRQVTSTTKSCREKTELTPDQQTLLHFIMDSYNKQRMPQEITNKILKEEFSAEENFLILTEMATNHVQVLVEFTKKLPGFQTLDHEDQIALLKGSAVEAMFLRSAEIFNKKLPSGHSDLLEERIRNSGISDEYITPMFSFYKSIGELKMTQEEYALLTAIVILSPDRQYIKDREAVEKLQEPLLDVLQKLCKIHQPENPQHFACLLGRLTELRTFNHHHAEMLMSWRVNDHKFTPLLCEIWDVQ

SMILES	outcome	AC50
CC(=O)c1ccc2ccccc2c1	inactive	
COc1ccc2[nH]cc(CCNC(C)=O)c2c1	inactive	
CCC(=O)OC(C)(C)C1CC=C(C)CC1 (stereo not drawn)		83.9 µM (active)
NC(=O)c1cccnc1	inactive	
CC(=O)C1=C(C)[C@@H]2C[C@@]3(C1)[C@H](C)CC[C@H]3C2(C)C		37.2 µM (active)
O=S(=O)(O)c1cc(S(=O)(=O)O)c2c(N=Nc3ccccc3)c(O)ccc2c1	inactive	
